Compound activity from PubChem.
Many of the other results were omitted from the sample, so hits are more common in it than they were.
CtBP-E1A blk: inhibitors of CtBP/E1A interaction | AlphaScreen GST-E1A/His-CtBP binding, 1536-well; stronger effect = lower value | activity change, % (no concentration beside the values) | 340,000 tested, 0.49% active | AID 651724; in the data active means activity change below about -65%; inconclusive means mostly about -30% to -63%
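Homogeneous bead-based format: GST-tagged E1A captured on glutathione donor beads, His-tagged CtBP on nickel acceptor beads; compounds precede bead addition by 2 h at 37 °C.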
JMJD2E inh: blocks human JMJD2E demethylase activity | B2RXH2 | JMJD2E catalytic domain, FDH-coupled NADH fluorescence (FDH is formaldehyde dehydrogenase) | Potency, µM (doses to about 57.1 µM), for the others: at the top dose activity change, negative = inhibition, hits mostly inhibitors | 230,000 tested, 1.6% active | AID 2147; active means well fitted inhibition curve with a large enough effect, not every such curve was filed as active; inconclusive means small, poorly fitted or top-dose-only effect, or another doubt; inactive means no such curve, though single readings can be large or run the other way;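 further: potency means the concentration at half of the fitted maximal effect; 0% = wells with enzyme and -100% = buffer wells without enzyme; nearly all actives have a fitted effect of over 50% in size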
Anesthetic bind: binds horse apoferritin like a general anesthetic | P02791 | apoferritin/1-aminoanthracene competitive binding, fluorescence | Potency, µM (top dose mostly 77.5 µM), for the others: top-dose activity change, negative = displacement, usual class: inhibitors | 350,000 tested, 0.074% active; further: potency means the concentration at half of the fitted maximal effect; nearly all actives have a fitted effect of over 20% in size
Target sequence (P02791 2-175 limits assumed): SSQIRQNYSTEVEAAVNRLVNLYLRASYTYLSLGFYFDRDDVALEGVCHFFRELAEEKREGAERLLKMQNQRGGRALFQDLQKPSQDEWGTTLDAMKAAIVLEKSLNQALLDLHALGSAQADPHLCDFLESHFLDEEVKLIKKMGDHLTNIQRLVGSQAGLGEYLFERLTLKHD
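Apoferritin-based anesthetic binding model; compound displacement of fluorescent 1-AMA measured as endpoint fluorescence after 10 minutes at room temperature, scaled to free-ligand and complex controls.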
Six1-Eya2 blk: blocks human Six1 binding to Eya2. Q15475+O00167. AlphaScreen GST-Six1/His-Eya2 binding, biochemical; stronger effect = lower value. activity change, % (no concentration beside the values). 360,000 tested, 0.56% active; in the data active means activity change below about -65%; inconclusive means mostly about -30% to -63%
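Compounds are tested against tagged Six1 and Eya2 proteins bridged by glutathione donor and nickel acceptor beads; after a one-hour incubation at 37 °C without light, AlphaScreen emission is recorded.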
GALK inh: inhibitors of human galactokinase; P51570; Purified GALK, Kinase-Glo residual ATP luminescence; Potency, µM (doses to about 57.5 µM), inactives show top-dose activity change, negative = inhibition, hits mostly inhibitors; 270,000 tested, 0.007% active; further: potency means the concentration at half of the fitted maximal effect
Target sequence (P51570 whole entry, looked up): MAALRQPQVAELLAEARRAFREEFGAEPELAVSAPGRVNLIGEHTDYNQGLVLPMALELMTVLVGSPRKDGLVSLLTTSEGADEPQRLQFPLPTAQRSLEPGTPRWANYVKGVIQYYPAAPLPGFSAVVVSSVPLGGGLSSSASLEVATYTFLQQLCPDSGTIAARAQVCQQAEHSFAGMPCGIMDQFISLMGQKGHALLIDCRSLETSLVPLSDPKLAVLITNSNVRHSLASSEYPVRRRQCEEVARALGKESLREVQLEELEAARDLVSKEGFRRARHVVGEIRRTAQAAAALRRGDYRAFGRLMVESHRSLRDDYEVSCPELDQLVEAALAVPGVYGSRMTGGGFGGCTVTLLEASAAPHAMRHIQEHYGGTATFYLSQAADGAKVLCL
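5 nM enzyme, 35 uM ATP, 100 uM galactose, 20 mM HEPES pH8.0, 5 mM MgCl2; 1 h RT; residual ATP by Kinase-Glo Plus luminescence, qHTS format.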
Eya2 inh: inhibitors of human Eya2 phosphatase activity | 330,000 tested, 0.006% active | AID 488837 | Potency, µM (series often up to 76.9 µM), for the others: top-dose activity, negative = inhibition, actives largely listed as inhibitors | recombinant Eya2, OMFP fluorescence dephosphorylation (OMFP is methylfluorescein phosphate); further: potency means the concentration at half of the fitted maximal effect
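Eya2 protein (added as 0.2 uM solution) was preincubated with compound for 10 min at ambient temperature in 50 mM HEPES pH 7.5, 50 mM NaCl, 5 uM MgCl2, 0.05% BSA, 1 mM DTT. OMFP (added at 50 uM) then reacted 10 min; fluorescence read at 485/525 nm.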
Numbers without * were called inactive; ! = not active in a repeat; [ ] = another dose, or the depositor's remark. Unless noted, the call rests on the fitted dose curve; in most records, active means well fitted curve in the direction sought with a large enough effect; inconclusive means small, poorly fitted or top-dose-only effect, or another doubt; inactive means no such curve, though single readings can be large; an effect the other way counts as inactive or inconclusive. Unless noted, on the % scale 0 is the no-effect control and ±100 the full control effect.

`Cc1ccc(-n2cccc2/C=C2/C(=N)N3C(=NC2=O)SN=C3S(C)(=O)=O)cc1Cl` gave CtBP-E1A blk -2.4, JMJD2E inh 22.4µM*, Anesthetic bind -10.5%, Six1-Eya2 blk -1.7, GALK inh -8.3% and Eya2 inh -8.3%.
`COc1ccc2c(c1)c(C(=O)N/N=C/c1ccc(O)c(O)c1)c(C)n2C` gave CtBP-E1A blk -9.7, JMJD2E inh 14.1µM*, Anesthetic bind -1.3%, Six1-Eya2 blk -3.0, GALK inh -1.2% and Eya2 inh 1.0%.
`CCCS(=O)(=O)NC(=O)C1(C)CCN(C(=O)Cc2cccc3ccccc23)C1` (stereo not given) gave CtBP-E1A blk 7.1 and Six1-Eya2 blk 2.3.
For Nc1nnc(CC(=O)N/N=C\c2cc([N+](=O)[O-])ccc2O)s1 the results were CtBP-E1A blk -90.5*, JMJD2E inh 14.1µM*, Anesthetic bind -2.0%, Six1-Eya2 blk -92.2*, GALK inh 0.8% and Eya2 inh -9.7%.
For Nc1ncnc2c1nc(Br)n2[C@@H]1O[C@H]2COP(=O)(O)O[C@@H]2[C@@H]1O the results were Anesthetic bind 4.4%.
For Cc1nn2c(=S)[nH]nc2[nH]c1=O the results were CtBP-E1A blk -22.3, JMJD2E inh inconclusive, Anesthetic bind -13.1%, Six1-Eya2 blk -2.6, GALK inh 0.3% and Eya2 inh 3.4%.
Screening COC(=O)[C@@]1(Cc2ccccc2)C=C[C@@H](C)N1C(=O)c1ccccc1 returned JMJD2E inh 5.9% and Anesthetic bind -9.4%.
`O=C1c2ccccc2C(=O)c2c1cccc2N1CCOCC1` gave CtBP-E1A blk -72.4*, JMJD2E inh 1.7%, Anesthetic bind -14.2%, Six1-Eya2 blk -77.9*, GALK inh -0.3% and Eya2 inh -1.9%.
For CCOc1ccccc1CNC(=O)Cn1c(=O)c2cccn2c2ccc(F)cc21 the results were Anesthetic bind -6.6%.
`COCOc1cc(OC)ccc1C(=O)/C=C\c1ccc2c(c1)OCO2` gave Anesthetic bind -14.8%[15.3 µM].
For O=C1C=CC2=C3c4cc(O)c(O)cc4CC3(O)COC2=C1O (stereo not given) the results were CtBP-E1A blk inconclusive, JMJD2E inh 2µM* and Six1-Eya2 blk inconclusive.
Cc1cc2ccccc2n2c(SCC(=O)Nc3cccc(C(F)(F)F)c3)nnc12 was read as Anesthetic bind 37.8%.
Screening CC1Cc2ccccc2N1C(=O)CSC1=NCCS1 (stereo not given) returned CtBP-E1A blk 11.2, JMJD2E inh -3.7%, Anesthetic bind inconclusive, Six1-Eya2 blk 2.0, GALK inh 6.8% and Eya2 inh -3.9%.
Screening O=C(Cc1cc(=O)[nH][nH]1)N/N=C/c1cccc(Cl)c1Cl returned CtBP-E1A blk -14.3, JMJD2E inh 3.98µM*!, Anesthetic bind inconclusive, Six1-Eya2 blk -3.3, GALK inh 1.4% and Eya2 inh -0.9%.
For Nn1c(SC/C=C/c2ccccc2)nnc1-c1ccccn1 the results were CtBP-E1A blk -77.8*, JMJD2E inh 1.5%, Anesthetic bind -19.7%, Six1-Eya2 blk -75.3*, GALK inh 3.0% and Eya2 inh -10.6%.
Screening Cc1ccc(S(=O)(=O)N2CCCC(c3nc4c(nnn4Cc4ccc(OC(F)(F)F)cc4)c(=O)[nH]3)C2)cc1 (stereo not given) returned Anesthetic bind 4.5%.
Screening O=S(=O)(Nc1cc(Sc2ncn[nH]2)c(O)c2ccccc12)c1ccccc1 returned CtBP-E1A blk -19.7, JMJD2E inh 12.6µM*, Anesthetic bind -15.3%, Six1-Eya2 blk 4.5, GALK inh -3.0% and Eya2 inh -0.3%.
COc1cc(/C=N/Nc2nc3ccccc3[nH]c2=O)ccc1O was read as CtBP-E1A blk -8.6, JMJD2E inh -6.5%, Anesthetic bind inconclusive, Six1-Eya2 blk 5.6, GALK inh 0.9% and Eya2 inh 3.7%.
For CCN1C/C(=C/c2cccs2)c2nc3ccccc3c(C(=O)O)c2C1 the results were CtBP-E1A blk -1.0, JMJD2E inh 25.1µM*, Anesthetic bind -4.7%, Six1-Eya2 blk -0.1, GALK inh 5.4% and Eya2 inh 0.7%.
Nc1nc2ncc(C(=O)c3cc(Cl)cc(Cl)c3O)cc2s1 was read as CtBP-E1A blk -72.2*, JMJD2E inh inconclusive, Anesthetic bind -6.4%, Six1-Eya2 blk inconclusive and Eya2 inh 15.4%.
`C(=N\Nc1ccc2nncn2n1)/c1ccco1` gave CtBP-E1A blk inconclusive, JMJD2E inh -2.1%, Anesthetic bind 2.8%, Six1-Eya2 blk -5.8, GALK inh -2.8% and Eya2 inh inconclusive.
`c1ccc(CSc2ccc(-c3ccccn3)nn2)cc1` gave CtBP-E1A blk inconclusive, JMJD2E inh -9.9%, Anesthetic bind -17.8%, Six1-Eya2 blk -90.8*, GALK inh -2.5% and Eya2 inh 10.0%.
`Oc1ccc(/C=N/Nc2nn3cnnc3c3ccccc23)cc1` gave CtBP-E1A blk -89.8*, JMJD2E inh -17.6%, Anesthetic bind -4.1%, Six1-Eya2 blk -88.9* and Eya2 inh -8.6%.
Screening C/C(=N/NC(=O)c1ccncc1)c1cc2ccc(O)cc2oc1=O returned CtBP-E1A blk -5.1, JMJD2E inh inconclusive, Anesthetic bind 664.1%, Six1-Eya2 blk -84.6*, GALK inh -0.5% and Eya2 inh inconclusive.
`O=C(COC(=O)/C=C/c1cccc(F)c1)Nc1cccc(S(=O)(=O)NC2=NCCCCC2)c1` gave CtBP-E1A blk inconclusive, Six1-Eya2 blk -16.9 and Eya2 inh -8.9%.
CCN(CC)C(=O)c1c[nH]c2ccc(S(=O)(=O)Nc3cc(C)cc(C)c3)cc2c1=O was read as CtBP-E1A blk -0.6, JMJD2E inh 31.6µM*, Anesthetic bind -7.0%, Six1-Eya2 blk -0.6, GALK inh -2.5% and Eya2 inh -1.5%.
`Cc1c(N/N=C(\C#N)C(=O)c2ccccc2)c(=O)n(-c2ccccc2)n1C` gave CtBP-E1A blk inconclusive, JMJD2E inh 2.0%, Anesthetic bind 1.3%, Six1-Eya2 blk -86.3*, GALK inh -1.1% and Eya2 inh -1.6%.
`COc1ccc(C(=O)N/N=C/c2cccc3cccnc23)cc1` gave CtBP-E1A blk -92.5*, JMJD2E inh inconclusive, Anesthetic bind -16.2%, Six1-Eya2 blk -90.2*, GALK inh -3.0% and Eya2 inh 6.3%.
Screening O=C(Nc1cccnc1)C1(F)C(F)(F)C(F)(F)C(F)(F)C(F)(F)C1(F)F returned CtBP-E1A blk 10.1, JMJD2E inh -4.5%, Anesthetic bind 12.6µM*, Six1-Eya2 blk 5.9, GALK inh -1.6% and Eya2 inh -1.0%.
Screening C=CCNC1=C2C[C@@H](C)C[C@H](OC)[C@H](O)[C@@H](C)/C=C(\C)[C@H](OC(N)=O)[C@@H](OC)/C=C/C=C(\C)C(=O)NC(=CC1=O)C2=O returned Anesthetic bind -3.8%[15.3 µM].
